The text below walks through data of PubChem BioAssay (NCATS).

Values without a mark were called inactive. Results filed as inconclusive are left out. The source made the active and inactive calls. Unless noted, calls follow the shape of the dose curve; as a rule, active = well fitted curve in the direction sought with a large enough effect; inconclusive = small, poorly fitted or top-dose-only effect, or another doubt; inactive = no such curve, though single readings can be large; an effect the other way counts as inactive or inconclusive.

Assay [1] deals with Lysosomal acid glucosylceramidase (Homo sapiens) (UniProt P04062). Description: Glucocerebrosidase-p2 (AID 348; in the data active = potency below about 10 µM; also: potency is read from the fitted curve at half-maximal effect). Particulars: purified GBA, blue fluorogenic substrate, 40 min. The procedure, abridged: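 Normal human glucocerebrosidase (0.2 nM) with blue fluorogenic substrate (80 uM final) in citrate/phosphate pH 5.9 with 10mM sodium taurocholate, 0.01% tween-20; 40 min RT, NaOH/glycine stop; fluorescence Ex 365/Em 440; AC50 from a titration from 0.6 nM upwards.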

Assay [2] is described as follows: AP1 Signaling Pathway (AID 357; active = well fitted curve in either direction with a large enough effect, not every such curve was filed as active; also: % is scaled to controls: 0 for no effect and ±100 for the full control effect). Conditions: ME-180 AP-1-bla reporter, EGF-induced, beta-lactamase ratio, 5 h; at 7.69 µM (top of the series) unless noted. The essentials:
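ME-180 cells with beta-lactamase reporter under AP-1 response element, stimulated with EC50 EGF; compounds tested in titration series, 5 h at 37 °C. CCF4 substrate added 2.5 h at room temperature; 460/530 nm emission ratio gave %activity and AC50.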

Assay [3] concerns the target Cytochrome P450 1A2 (Homo sapiens) (UniProt P05177). The assay is described as follows: p450-cyp1a2 (AID 410; calls by dose curve; also: potency is read from the fitted curve at half-maximal effect). Particulars: recombinant CYP1A2, luciferin-ME demethylation, luminescence; series mostly up to 57 µM. The procedure, abridged: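 O-Demethylation of luciferin 6' methyl ether by human CYP1A2 is monitored as luciferase luminescence. Substrate sits at Km (100uM); enzyme is 20nM. Values are scaled to 57 uM furafylline as maximal inhibition.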

The nature of assay [4]: NFAT Signaling Pathway (AID 444; active = well fitted curve in either direction with a large enough effect, not every such curve was filed as active;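 also: carbachol stimulus at about its EC50 of 1 µM final; % is scaled to controls: 0 for no effect and ±100 for the full control effect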). Conditions: Jurkat NFAT-bla M1, carbachol, beta-lactamase ratio, 5 h; at 7.69 µM (top of the series) unless noted. The essentials: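 Jurkat cells with NFAT-driven β-lactamase reporter and co-expressed M1 receptor, stimulated with carbachol (final 1 uM, ~EC50), compound titration, 5 h at 37 °C. CCF4 loaded 1 h at RT; 460/530 nm ratio gave %activity and AC50.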

A short description of assay [5]: Stat Signaling Pathway (AID 446; active = well fitted curve in either direction with a large enough effect, not every such curve was filed as active;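 also: ME-180 cervical cancer cells given 40 pM IL-6 alongside compound; SIE-controlled beta-lactamase reporter measured as 460/530 nm FRET emission ratio; % is scaled to controls: 0 for no effect and ±100 for the full control effect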). Particulars: ME-180 (cervical carcinoma) SIE beta-lactamase reporter, IL-6 stimulated, 5 h; at 7.69 µM (top of the series) unless noted. The essentials:
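Overnight-plated ME-180 cells bearing a STAT Inducible Element beta-lactamase reporter; 5 h co-exposure to compound and 40 pM IL-6; values normalized to 300 pM IL-6 and 125 nM JAK inhibitor controls.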

Assay [6] has as its target Glucocorticoid receptor (Homo sapiens) (UniProt P04150). The assay is described as follows: GR-GFP Redistribution (AID 450;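 active = compounds whose dose series gives a full or clear partial fitted curve of increased nuclear translocation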; also: potency is read from the fitted curve at half-maximal effect). Conditions: U2OS GR-GFP nuclear translocation, laser cytometry, 2 h.
Assay [7] has the same target. The assay is described as follows: GR-EFC Redistribution (AID 451; calls by dose curve; also: potency is read from the fitted curve at half-maximal effect). Conditions: CHO-K1 GR-EFC translocation, beta-gal luminescence, 2 h. The essentials:
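CHO-K1 cells expressing nuclear EA and GR-ED fragments of b-gal; compounds titrated up to 46 uM final, 2 h at 37 C. GR nuclear translocation read as complemented b-gal luminescence after 1 h RT detection.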

For assay [8], the target named is Mitogen-activated protein kinase 10 (Mus musculus) (UniProt Q61831). Description: JNK3 AlphaScreen Assay (AID 530; active = well fitted curve in either direction with a large enough effect, not every such curve was filed as active;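 also: kinase came from lysate of stimulated human HepG2 cells; signal reports phosphorylation of biotinylated GST-cJun 1-79 at Ser73 with 10 µM ATP; % is scaled to controls: 0 for no effect and ±100 for the full control effect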). Conditions: JNK3 lysate, c-Jun phosphorylation; series mostly up to 57.1 µM. The procedure, abridged:
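Activity was read by AlphaScreen after JNK3-containing HepG2 lysate (cytokine pre-activated) phosphorylated biotinylated GST-cJun with 10 uM ATP at room temperature. Phospho-Ser73 cJun antibody with Protein-A acceptor beads provided detection.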
(In Alpha technology, singlet oxygen from a donor bead excites a nearby acceptor bead.)

Assay [9] has as its target Cytochrome P450 2C9 (Homo sapiens) (UniProt P11712). The assay is described as follows: qHTS Assay for Inhibitors and Substrates of Cytochrome P450 2C9 (AID 883). Also: nearly all actives have a fitted effect of over 60% in size. Also: potency is read from the fitted curve at half-maximal effect. Particulars: recombinant CYP2C9, luciferin-H luminescence, 60 min; series mostly up to 57.1 µM. The essentials: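 Human CYP2C9 (10nM) with Luciferin-H at 100uM (its KM) in 25mM KPO4; compound preincubated 10 min at 37C, then NADPH regeneration for 60 min at 37C. Luciferin read by luminescence after detection reagent; normalized to 57uM sulphaphenazole as full inhibition.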

The target in assay [10] is Cytochrome P450 3A4 (Homo sapiens) (UniProt P08684). The assay is described as follows: qHTS Assay for Activators of Cytochrome P450 3A4 (AID 885). Also: nearly all actives have a fitted effect of over 65% in size. Particulars: recombinant CYP3A4, Luciferin-PPXE luminescence, 60 min; series mostly up to 57.1 µM. The procedure, abridged: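 Using 20nM recombinant human CYP3A4 in potassium phosphate (200mM), substrate Luciferin-PPXE at 25uM, luminescent luciferin detection followed a 60-min RT NADPH reaction; data scaled to 57 uM ketoconazole.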

In assay [11] the target is Cytochrome P450 2C19 (Homo sapiens) (UniProt P33261). Description: qHTS Assay for Inhibitors and Substrates of Cytochrome P450 2C19 (AID 899). Also: potency is read from the fitted curve at half-maximal effect; nearly all actives have a fitted effect of over 60% in size. Particulars: recombinant CYP2C19, luciferin-H EGE luminescence; series mostly up to 57.1 µM. The procedure, abridged: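 5 nM human CYP2C19 with 10uM Luciferin-H EGE (at KM) in 50mM KPO4, compound preincubated 10 min at 37C, then NADPH regeneration for 60 min at 37C. Luciferin read by luminescence after detection reagent; normalized to 57uM ketoconazole as full inhibition.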
(In qHTS, concentration-response curves come from the screen itself.)

For assay [12], the target named is Dual specificity protein kinase CLK4 (Homo sapiens) (UniProt Q9HAZ1). Description: qHTS Assay for Inhibitors of CDC-like Kinase 4 (Kinase-Glo Assay) (AID 1770). Also: % is scaled to controls: 0 for no effect and ±100 for the full control effect; nearly all actives have a fitted effect of over 65% in size. Conditions: recombinant Clk4, Kinase-Glo ATP depletion luminescence; series mostly up to 66.7 µM. The essentials: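 Substrate mix (RS peptide 100 uM, ATP 1 uM) dispensed, compound pinned in, then Clk4 added to 25 nM final. Incubated 4.5 h at RT; Kinase-Glo reagent added, luminescence read after 5 min.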

Assay [13] shares this target. Description: qHTS Assay for Inhibitors of CDC-like Kinase 4 (ADP-Glo Assay) (AID 1771). Also: % is scaled to controls: 0 for no effect and ±100 for the full control effect; nearly all actives have a fitted effect of over 70% in size. Particulars: recombinant CLK4, ADP-Glo luminescence; series mostly up to 80 µM. The essentials:
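Compounds are pin-transferred onto substrate mix (100 uM RS peptide, 1 uM ATP), then 25 nM Clk4 is added. After 1 hr at room temperature, ADP-Glo reagent runs 45 min, detection reagent 30 min, then luminescence is read.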

Assay [14] shares this target. Description: qHTS Assay for Inhibitors of CDC-like Kinase 4 (ADP-FP Assay) (AID 1795).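 Also: recombinant human CLK4 phosphorylating RS repeat peptide at 1 µM ATP; % is scaled to controls: 0 for no effect and ±100 for the full control effect; nearly all actives have a fitted effect of over 60% in size.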 Particulars: Transcreener ADP fluorescence polarization; series mostly up to 50 µM. The essentials: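 Clk4 6.25 nM; RS peptide 100 uM; ATP 1 uM; 25 mM Tris pH 7.5, 10 mM MgCl2; 1 h reaction. ADP detected via antibody/orange tracer FP displacement; TG003 positive control.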
For assay [15], the target named is Ubiquitin carboxyl-terminal hydrolase 1 (Homo sapiens) (UniProt O94782). The assay is described as follows: Inhibitors of USP1/UAF1: Pilot qHTS (AID 504865).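 Also: rhodamine fluorescence freed from ubiquitin-rhodamine substrate followed over time; top concentration of the series differs between compounds; % is scaled to controls: 0 for no effect and ±100 for the full control effect; nearly all actives have a fitted effect of over 35% in size.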 Conditions: purified USP1/UAF1, Ub-rhodamine cleavage fluorescence; series mostly up to 54.9 µM. The procedure, abridged: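 In 50mM HEPES pH 7.8 containing 0.5mM EDTA, 1mM TCEP, 0.1 mg/ml BSA and 0.01% Tween-20, 1nM USP1/UAF1 is exposed to compound for 15 min, then Ub-Rho (150nM final) is added and fluorescence is read over time.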

A short description of assay [16]: Primary qHTS for small molecule stabilizers of the endoplasmic reticulum resident proteome: Secreted ER Calcium Modulated Protein (SERCaMP) assay (AID 1508630). Also: % is scaled to controls: 0 for no effect and ±100 for the full control effect. Conditions: SH-SY5Y GLuc-SERCaMP (Gaussia luciferase released on ER calcium loss) secretion, thapsigargin, luminescence; series mostly up to 38.4 µM. The procedure, abridged:
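The SH-SY5Y reporter protocol was run at 3 concentrations up to 38.3 uM (primary) or 11 concentrations (follow-up): 16 h compound, 100 nM thapsigargin for 4 h, then extracellular luciferase luminescence.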

The target in assay [17] is 3',5'-cyclic-AMP phosphodiesterase 4B (Homo sapiens) (UniProt Q07343). Description: qHTS Assay for Inhibitors of PDE-IV (AID 607; active = well fitted activation curve with a large enough effect in the main read-out, with a control signal flat, not every such curve was filed as active; also: % of control where 0% means no effect). Particulars: HEK293 ACTOne CNG channel cells, membrane potential fluorescence; series mostly up to 22.9 µM. The procedure, abridged:
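Live HEK293 cells with a modified cyclic nucleotide-gated (CNG) channel report intracellular cAMP via membrane-potential dye fluorescence (ex 535/em 590 nm). Endogenous PDE-IV was targeted. Compounds were tested at up to 22.9 uM final; RO 20-1724 100 uM served as control.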

Sequence of Dual specificity protein kinase CLK4 (Homo sapiens) (Q9HAZ1 whole entry, looked up): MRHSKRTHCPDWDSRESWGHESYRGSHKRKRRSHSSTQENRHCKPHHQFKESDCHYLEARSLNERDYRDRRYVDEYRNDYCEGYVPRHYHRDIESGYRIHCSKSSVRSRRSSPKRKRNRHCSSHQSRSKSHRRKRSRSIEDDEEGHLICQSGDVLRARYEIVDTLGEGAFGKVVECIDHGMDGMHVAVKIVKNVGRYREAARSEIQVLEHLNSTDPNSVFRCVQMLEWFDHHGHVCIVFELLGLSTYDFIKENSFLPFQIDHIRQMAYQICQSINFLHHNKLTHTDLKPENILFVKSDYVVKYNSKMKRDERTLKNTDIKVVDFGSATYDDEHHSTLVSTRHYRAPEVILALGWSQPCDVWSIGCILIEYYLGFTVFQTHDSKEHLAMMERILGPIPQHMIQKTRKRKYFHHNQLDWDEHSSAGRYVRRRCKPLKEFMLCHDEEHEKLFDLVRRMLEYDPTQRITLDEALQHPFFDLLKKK
Sequence of Cytochrome P450 1A2 (Homo sapiens) (P05177 whole entry, looked up): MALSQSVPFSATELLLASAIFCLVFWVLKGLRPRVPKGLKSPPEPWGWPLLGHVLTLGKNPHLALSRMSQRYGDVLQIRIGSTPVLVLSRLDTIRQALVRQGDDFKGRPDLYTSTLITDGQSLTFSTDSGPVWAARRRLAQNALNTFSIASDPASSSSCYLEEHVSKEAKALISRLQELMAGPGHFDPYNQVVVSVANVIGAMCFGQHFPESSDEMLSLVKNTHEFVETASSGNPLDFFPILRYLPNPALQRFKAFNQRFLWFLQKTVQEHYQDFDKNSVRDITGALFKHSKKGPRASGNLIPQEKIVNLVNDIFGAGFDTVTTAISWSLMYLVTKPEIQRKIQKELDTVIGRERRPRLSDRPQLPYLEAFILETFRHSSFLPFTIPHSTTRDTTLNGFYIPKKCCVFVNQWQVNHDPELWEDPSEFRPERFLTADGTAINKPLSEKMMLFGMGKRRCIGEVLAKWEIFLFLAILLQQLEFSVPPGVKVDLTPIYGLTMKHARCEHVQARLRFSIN
Sequence of Ubiquitin carboxyl-terminal hydrolase 1 (Homo sapiens) (O94782 whole entry, looked up): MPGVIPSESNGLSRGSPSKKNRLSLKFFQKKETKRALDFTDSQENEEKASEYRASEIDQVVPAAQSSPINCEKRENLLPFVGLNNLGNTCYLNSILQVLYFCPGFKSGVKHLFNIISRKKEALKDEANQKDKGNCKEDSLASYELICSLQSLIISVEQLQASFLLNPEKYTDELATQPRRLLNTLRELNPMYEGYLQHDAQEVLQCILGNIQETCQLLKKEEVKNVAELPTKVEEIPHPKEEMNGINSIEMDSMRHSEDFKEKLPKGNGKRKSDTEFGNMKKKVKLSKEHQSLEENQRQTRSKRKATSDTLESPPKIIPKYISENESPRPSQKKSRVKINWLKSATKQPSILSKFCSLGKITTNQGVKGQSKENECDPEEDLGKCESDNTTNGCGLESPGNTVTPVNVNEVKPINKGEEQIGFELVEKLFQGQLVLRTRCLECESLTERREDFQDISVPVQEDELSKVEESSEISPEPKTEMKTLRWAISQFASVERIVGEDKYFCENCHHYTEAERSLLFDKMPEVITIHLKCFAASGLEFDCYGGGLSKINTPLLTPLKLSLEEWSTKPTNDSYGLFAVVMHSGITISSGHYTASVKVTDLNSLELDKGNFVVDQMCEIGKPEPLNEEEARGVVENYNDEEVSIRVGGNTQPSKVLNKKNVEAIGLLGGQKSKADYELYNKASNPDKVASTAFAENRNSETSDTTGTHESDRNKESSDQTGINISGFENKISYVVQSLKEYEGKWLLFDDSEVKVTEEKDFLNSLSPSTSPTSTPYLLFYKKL
Sequence of Cytochrome P450 3A4 (Homo sapiens) (P08684 whole entry, looked up): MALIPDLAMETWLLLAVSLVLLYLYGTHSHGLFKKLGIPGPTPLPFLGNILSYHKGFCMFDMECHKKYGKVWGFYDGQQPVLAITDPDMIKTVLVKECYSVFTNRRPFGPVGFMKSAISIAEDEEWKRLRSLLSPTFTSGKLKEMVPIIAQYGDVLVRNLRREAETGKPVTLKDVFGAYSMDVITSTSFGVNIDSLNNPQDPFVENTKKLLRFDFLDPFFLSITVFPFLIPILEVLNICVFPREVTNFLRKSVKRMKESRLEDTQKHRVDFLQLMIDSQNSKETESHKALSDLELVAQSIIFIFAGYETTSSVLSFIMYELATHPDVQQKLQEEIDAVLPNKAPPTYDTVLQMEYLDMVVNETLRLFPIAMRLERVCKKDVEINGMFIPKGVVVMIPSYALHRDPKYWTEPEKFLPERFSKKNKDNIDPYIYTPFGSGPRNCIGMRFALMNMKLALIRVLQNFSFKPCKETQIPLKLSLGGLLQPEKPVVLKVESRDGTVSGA
Sequence of Lysosomal acid glucosylceramidase (Homo sapiens) (P04062 whole entry, looked up): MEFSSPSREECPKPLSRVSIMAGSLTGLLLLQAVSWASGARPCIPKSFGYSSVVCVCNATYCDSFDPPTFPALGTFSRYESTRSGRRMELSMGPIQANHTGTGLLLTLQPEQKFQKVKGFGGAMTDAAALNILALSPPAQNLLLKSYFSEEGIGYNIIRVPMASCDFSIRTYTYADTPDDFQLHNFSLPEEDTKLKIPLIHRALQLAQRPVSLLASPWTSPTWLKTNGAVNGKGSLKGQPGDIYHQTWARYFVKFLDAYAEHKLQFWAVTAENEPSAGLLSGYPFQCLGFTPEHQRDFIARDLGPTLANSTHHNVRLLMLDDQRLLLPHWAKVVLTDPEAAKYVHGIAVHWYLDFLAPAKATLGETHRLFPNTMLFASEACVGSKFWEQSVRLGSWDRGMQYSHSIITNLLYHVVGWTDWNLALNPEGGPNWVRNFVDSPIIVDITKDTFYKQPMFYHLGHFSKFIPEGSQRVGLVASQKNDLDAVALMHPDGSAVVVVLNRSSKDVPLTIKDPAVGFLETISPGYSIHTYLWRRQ
Sequence of Glucocorticoid receptor (Homo sapiens) (P04150 whole entry, looked up): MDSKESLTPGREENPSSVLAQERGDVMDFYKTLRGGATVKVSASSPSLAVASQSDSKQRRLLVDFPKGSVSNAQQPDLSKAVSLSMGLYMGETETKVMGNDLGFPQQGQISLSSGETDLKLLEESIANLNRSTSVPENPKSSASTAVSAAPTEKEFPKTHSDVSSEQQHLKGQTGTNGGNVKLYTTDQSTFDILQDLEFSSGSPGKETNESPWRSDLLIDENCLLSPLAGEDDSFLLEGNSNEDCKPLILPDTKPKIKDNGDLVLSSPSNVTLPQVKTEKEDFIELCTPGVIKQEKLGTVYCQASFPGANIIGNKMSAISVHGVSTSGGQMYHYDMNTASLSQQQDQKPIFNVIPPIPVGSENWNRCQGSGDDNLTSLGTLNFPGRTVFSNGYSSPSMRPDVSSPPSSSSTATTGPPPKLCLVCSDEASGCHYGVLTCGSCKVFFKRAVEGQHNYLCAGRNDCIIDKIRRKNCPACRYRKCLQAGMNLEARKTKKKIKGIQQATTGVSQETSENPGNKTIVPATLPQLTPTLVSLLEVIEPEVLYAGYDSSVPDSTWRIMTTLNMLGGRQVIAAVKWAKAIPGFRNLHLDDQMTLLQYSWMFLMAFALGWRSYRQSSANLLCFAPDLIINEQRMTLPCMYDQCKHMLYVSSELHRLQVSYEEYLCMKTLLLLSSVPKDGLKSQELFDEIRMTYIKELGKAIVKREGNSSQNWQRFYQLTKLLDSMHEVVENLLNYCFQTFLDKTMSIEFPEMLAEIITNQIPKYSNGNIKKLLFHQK
Sequence of Cytochrome P450 2C9 (Homo sapiens) (P11712 whole entry, looked up): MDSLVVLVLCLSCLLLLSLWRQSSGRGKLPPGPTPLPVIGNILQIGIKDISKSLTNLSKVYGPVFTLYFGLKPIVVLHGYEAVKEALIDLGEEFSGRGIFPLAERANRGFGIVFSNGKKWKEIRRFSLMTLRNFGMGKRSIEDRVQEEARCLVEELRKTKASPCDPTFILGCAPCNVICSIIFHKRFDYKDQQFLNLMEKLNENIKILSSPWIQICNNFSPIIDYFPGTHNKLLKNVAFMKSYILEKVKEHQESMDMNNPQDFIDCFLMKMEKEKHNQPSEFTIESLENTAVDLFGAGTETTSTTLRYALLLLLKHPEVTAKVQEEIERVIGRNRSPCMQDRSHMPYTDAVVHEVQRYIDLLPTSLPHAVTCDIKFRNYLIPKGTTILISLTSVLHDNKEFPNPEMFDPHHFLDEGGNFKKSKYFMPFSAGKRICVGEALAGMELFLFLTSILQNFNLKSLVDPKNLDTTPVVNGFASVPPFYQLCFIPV
Sequence of 3',5'-cyclic-AMP phosphodiesterase 4B (Homo sapiens) (Q07343 whole entry, looked up): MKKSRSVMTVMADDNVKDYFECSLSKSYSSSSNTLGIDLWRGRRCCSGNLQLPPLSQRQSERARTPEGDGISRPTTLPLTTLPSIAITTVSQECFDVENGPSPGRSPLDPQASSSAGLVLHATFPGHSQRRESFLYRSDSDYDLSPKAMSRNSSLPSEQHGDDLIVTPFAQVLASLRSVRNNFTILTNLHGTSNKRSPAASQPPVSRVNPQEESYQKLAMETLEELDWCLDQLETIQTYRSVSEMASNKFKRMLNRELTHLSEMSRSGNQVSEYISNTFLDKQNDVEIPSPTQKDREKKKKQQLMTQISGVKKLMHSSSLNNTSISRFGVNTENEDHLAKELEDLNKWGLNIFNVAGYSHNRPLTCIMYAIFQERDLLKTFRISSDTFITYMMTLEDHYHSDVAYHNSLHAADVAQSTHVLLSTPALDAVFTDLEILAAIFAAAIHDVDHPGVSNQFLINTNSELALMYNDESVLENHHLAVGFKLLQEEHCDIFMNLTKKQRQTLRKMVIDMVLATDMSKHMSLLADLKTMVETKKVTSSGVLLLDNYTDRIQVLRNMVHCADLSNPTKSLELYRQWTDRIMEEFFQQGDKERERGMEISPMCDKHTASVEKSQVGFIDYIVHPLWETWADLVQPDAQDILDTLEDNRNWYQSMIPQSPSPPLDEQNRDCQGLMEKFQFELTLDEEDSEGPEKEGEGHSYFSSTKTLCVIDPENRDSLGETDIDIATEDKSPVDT

Take `O=c1c(-c2cccc(F)c2)nc2cncnc2n1Cc1ccccc1Cl`: the Potency in assay [1] is > 11.4 µM; in assay [3] it was 3.98 µM (active); in assay [6] it was > 9.22 µM; in assay [7] it was > 46 µM; in assay [9] it was 7.94 µM (active); in assay [11] it was 0.794 µM (active). The activity change, negative = inhibition in assay [2] is -4.26%; in [4], -7.87%. Besides, the activity, negative = inhibition in assay [5] was 4.32%. Further, the Potency entry in [8], in assay [10], in assay [12], in assay [13], in assay [14] and in [15] was “inactive” throughout. Besides, the result in assay [16] was inactive.

Consider `COc1ccc(-n2c(=O)c(-c3cccc(F)c3)nc3cncnc32)cc1`, for which the Potency in assay [1] was > 11.4 µM; in [3], 3.98 µM (active); in [6] it was > 9.22 µM; in assay [7] it was > 46 µM. Further, the results for the activity change, negative = inhibition in assay [2] and in assay [4] were -4.56% and 7.82%, respectively. The activity, negative = inhibition in assay [5] is -17.1%. For the same compound, the Potency entry in assay [8], in assay [17], in assay [10], in assay [12], in assay [13] and in assay [14] was “inactive” throughout. In assay [15], the Potency result was “inactive”. Also, the outcome in [16] was inactive.

As to `COc1ncc2nc(-c3cn(C)c4ccccc34)c(=O)n(-c3ccccc3)c2n1`, the Potency was > 11.4 µM in [1], 5.01 µM (active) in assay [3], > 9.22 µM in assay [6] and > 46 µM in assay [7]. Besides, the activity change, negative = inhibition is -0.341% in assay [2] and -18.5% in assay [4]. For the same compound, the activity, negative = inhibition in assay [5] is 6.13%. Also, the Potency result in [8], in assay [9], in [10], in [12], in assay [13] and in assay [14] was “inactive” each time. Besides, the Potency result in assay [15] is “inactive”. In assay [16], the outcome was inactive.

`COc1cccc(Cn2c(=O)cnc3cnc(OCc4ccccc4)nc32)c1`: the Potency in assay [1] is > 11.4 µM; in assay [3] it was 12.6 µM (active); in [6], > 9.22 µM; in assay [7] it was > 46 µM. In addition, the activity change, negative = inhibition was -24.3% in assay [2] and -4.5% in assay [4]. Further, in [5], the activity, negative = inhibition is -13.2%. The Potency entry in assay [8], in assay [10], in assay [12], in assay [13], in assay [14] and in [15] was “inactive” throughout. Moreover, the outcome in assay [16] was inactive.

In the case of `CCNc1ncc2nc(-c3cn(C)c4ccccc34)c(=O)n(CCC#N)c2n1`, the Potency was > 11.4 µM in [1], 5.01 µM (active) in [3], > 9.22 µM in [6] and > 46 µM in assay [7]. The activity change, negative = inhibition was -22.2% in [2] and -4.28% in assay [4]. For the same compound, the activity, negative = inhibition in assay [5] is -12.7%. Also, the Potency entry in assay [8], in assay [10], in assay [12], in assay [13], in assay [14] and in assay [15] was “inactive” each time. Moreover, the outcome in assay [16] was inactive.

As for `COc1cccc(Cn2c(=O)c(-c3cn(C)c4ccccc34)nc3cncnc32)c1`, the Potency is > 11.4 µM in assay [1], 1 µM (active) in assay [3], > 9.22 µM in [6] and > 46 µM in assay [7]. For the same compound, the activity change, negative = inhibition was 2.97% in assay [2] and -0.984% in [4]. Besides, in assay [5], the activity, negative = inhibition was -0.403%. For the same compound, the Potency result in assay [8], in assay [17], in assay [10], in assay [12], in [13] and in assay [14] was “inactive” throughout. Also, the Potency entry in [15] was “inactive”. The outcome in assay [16] was inactive.
